Shown are actives, neighbours in structure and some others; about 3.8% of the full set was active somewhere.
Nrf2 activator – qHTS of Nrf2 Activators | Potency, µM (titrated, usually from 46.1 µM), for inactives: at the highest dose activation, most hits filed as activators | AID 624171, 2012 | AREc32 ARE-luciferase reporter (MCF7-derived line), luminescence, 24 h | 410,000 tested, 0.31% active; note: % of control where 0% means no effect; nearly all actives have a fitted effect of over 65% in size
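AREc32 cells carrying an ARE-driven firefly luciferase, 1000 cells/well in OPTI-MEM with 5% FBS, dosed after overnight attachment and incubated 24 hr at 37 deg C. Steady-Glo luminescence read after 30 min at RT.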
A549 tox-1 – Nrf2 qHTS screen for inhibitors: counterscreen for cytotoxicity; A549 ARE-Fluc cells, CellTiter-Fluor viability, 18-24 h; Potency, µM (series often up to 46 µM), inactives show at the highest dose activity change, negative = cytotoxicity, most hits filed as inhibitors; 390,000 tested, 0.16% active; AID 504648, 2011; note: % is set by controls: 0 for no effect and ±100 for the full control effect
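Cytotoxicity counterscreen: CellTiter-Fluor fluorescence was measured in A549 ARE_Fluc cells after 18-24 h of compound exposure in a concentration series. The subsequent BugLite luminescent read reports ARE-luciferase activity.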
IDH1 R132H inh – qHTS for Inhibitors of mutant isocitrate dehydrogenase 1 (IDH1): qHTS; AID 602179, 2012; Potency, µM (titrated, usually from 76.6 µM), inactives show at the top dose activity change, negative = inhibition, hits mostly inhibitors; IDH1-R132H enzyme, NADPH consumption, diaphorase/resazurin fluorescence; 390,000 tested, 0.093% active; note: % is set by controls: 0 for no effect and ±100 for the full control effect; nearly all actives have a fitted effect of over 65% in size
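IDH1-R132H (0.5 ug/mL) preincubated 30 min with compound, then NADPH (0.016 mM) and alpha-KG (2 mM) added; 80 min at RT, pH 7.5. Remaining NADPH coupled via diaphorase/resazurin to fluorescence (540/590 nm); concentration-response curves normalized to no-enzyme control.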
Nrf2 inh – Nrf2 qHTS screen for inhibitors; A549 ARE-Fluc reporter, luciferase luminescence, 18-24 h; Potency, µM (highest dose often 46 µM), inactives show at the highest dose activity change, negative = inhibition, most hits filed as inhibitors; 360,000 tested, 2.1% active; note: % is set by controls: 0 for no effect and ±100 for the full control effect; nearly all actives have a fitted effect of over 60% in size
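Nrf2 function is reported as luminescence of an ARE-controlled luciferase in A549 cells. Compounds were tested at several concentrations, and a CellTiter-Fluor read on the same wells flagged cytotoxicity.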
ELG1 DNA repair – qHTS screen for small molecules that inhibit ELG1-dependent DNA repair in human embryonic kidney (HEK293T) cells expressing luciferase-tagged ELG1 | 330,000 tested, 2.3% active | Potency, µM (top dose mostly 46.1 µM), for inactives: at the top dose activity change, negative = inhibition, most hits filed as inhibitors | HEK293T ELG1-luciferase reporter, luminescence, 16 h; DNA damage induced by 5-fluorouridine | AID 504467, 2011; note: % is set by controls: 0 for no effect and ±100 for the full control effect; nearly all actives have a fitted effect of over 55% in size
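Step one: seed 2,000 cells per well. Step two: pin-transfer compound or DMSO alongside 5-fluorouridine. Step three: incubate 16 hr, 37 °C, 5% CO2. Step four: add ONE-Glo, wait 30 min, read luminescence.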
FLuc enzyme inh – Nrf2 qHTS screen for inhibitors: Purified Fluc Biochemical Counterscreen for Hit Validation. shares compounds with Nrf2 inh. purified firefly luciferase, luminescence inhibition. Potency, µM (titrated, usually from 57.5 µM), for the others: at the top dose activity change, negative = inhibition, actives largely listed as inhibitors. 1,400 tested, 4% active; note: % is set by controls: 0 for no effect and ±100 for the full control effect; nearly all actives have a fitted effect of over 65% in size
Target sequence (P08659 whole entry, looked up): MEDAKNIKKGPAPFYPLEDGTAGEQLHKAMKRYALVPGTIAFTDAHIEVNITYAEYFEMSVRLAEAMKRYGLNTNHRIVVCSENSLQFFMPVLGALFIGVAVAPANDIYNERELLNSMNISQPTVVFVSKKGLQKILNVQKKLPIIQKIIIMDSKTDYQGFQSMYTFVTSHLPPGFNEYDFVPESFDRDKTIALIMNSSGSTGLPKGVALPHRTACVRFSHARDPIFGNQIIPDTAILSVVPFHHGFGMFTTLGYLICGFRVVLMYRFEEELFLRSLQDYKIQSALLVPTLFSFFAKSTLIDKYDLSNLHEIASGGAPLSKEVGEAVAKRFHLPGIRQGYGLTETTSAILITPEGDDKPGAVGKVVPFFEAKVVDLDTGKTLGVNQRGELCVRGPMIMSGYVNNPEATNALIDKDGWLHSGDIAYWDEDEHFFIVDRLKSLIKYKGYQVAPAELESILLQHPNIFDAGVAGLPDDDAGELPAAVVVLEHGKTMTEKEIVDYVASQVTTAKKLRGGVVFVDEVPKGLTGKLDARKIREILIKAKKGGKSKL
A549 tox-2 – Nrf2 qHTS screen for inhibitors: A549 ARE-Fluc Cytotoxicity Counterscreen for Hit Validation; shares compounds with Nrf2 inh; A549 ARE-Fluc cells, cytotoxicity counterscreen; Potency, µM (titrated, usually from 46.1 µM), for the others: at the top dose activity change, negative = cytotoxicity, most hits filed as inhibitors; 1,400 tested, 2% active; AID 720523, 2013;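 note: cells exposed to compounds for 18 to 24 hours; % is set by controls: 0 for no effect and ±100 for the full control effect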
Nrf2 ARE inh – Nrf2 qHTS screen for inhibitors: Nrf2 A549 ARE-Fluc Confirmation Assay for Hit Validation. shares compounds with Nrf2 inh. A549 ARE-firefly luciferase reporter, luminescence. Potency, µM (doses to about 46.1 µM), without a hit: at the highest dose activity change, negative = inhibition, usual class: inhibitors. 1,400 tested, 74% active. AID 720524, 2013; note: % is set by controls: 0 for no effect and ±100 for the full control effect; nearly all actives have a fitted effect of over 65% in size
Active calls of the source: *; ? = inconclusive; nt = not tested or not shown; [ ] = another dose, or the depositor's remark. Calls come from the whole dose curve; as a rule, active = well fitted curve in the direction sought with a large enough effect; inconclusive = small, poorly fitted or top-dose-only effect, or another doubt; inactive = no such curve, though single readings can be large; an effect the other way counts as inactive or inconclusive. Potency is the fitted concentration of half-maximal effect.

SMILES | Nrf2 activator | A549 tox-1 | IDH1 R132H inh | Nrf2 inh | ELG1 DNA repair | FLuc enzyme inh | A549 tox-2 | Nrf2 ARE inh
Cc1cc(S(=O)(=O)NCC(C)C)ccc1OCC(=O)N1CCN(Cc2ccccc2)CC1 | 1.4% | -19.5% | 7.6% | nt | ? | nt | nt | nt
CCCCCCCn1c(=O)c(C(=O)Nc2cnccn2)c(O)c2ccccc21 | 7.5% | ? | 10.0% | 4.11µM* | ? | 1.4% | ? | nt
Cc1ccc(NS(=O)(=O)c2c(F)cc(F)c(Cl)c2F)cc1S(=O)(=O)N1CCOCC1 | ? | -6.5% | 3.7% | -7.7% | -7.7% | nt | nt | nt
CCCCCn1c(=O)c(C(=O)Nc2cc(C)ccn2)c(O)c2ccccc21 | 0.0% | -0.7% | -5.1% | 2.7% | -6.7% | nt | nt | nt
COc1ccc(CCn2c(NN=C3CCCCC3)nc3c2c(=O)[nH]c(=O)n3C)cc1 | 19.2% | -3.7% | 5.3% | -2.7% | ? | nt | nt | nt
O=C(O)c1cccc2nc3ccccc3nc12 | -0.6% | -20.9% | -0.1% | 2.31µM* | ? | 0.9% | -29.0% | 3.26µM*
CC(C)OP(=O)(c1ccc(N(C)C)cc1)C(O)c1ccc(Br)cc1 (stereo unspecified) | -0.3% | 1.1% | 4.2% | -11.3% | ? | nt | nt | nt
COc1cccc(CSc2nc(-c3ccccc3OC)nc3c2Cc2c(CO)cnc(C)c2O3)c1 | 3.4% | -11.6% | -22.2% | ? | nt | nt | nt | nt
CC1OC(O[C@H]2C[C@@H](O)[C@]3(CO)[C@H]4[C@H](O)C[C@]5(C)[C@@H](C6=CC(=O)OC6)CC[C@]5(O)[C@@H]4CC[C@]3(O)C2)C(O)C(O)C1O (stereo partly specified) | nt | nt | nt | nt | nt | 3.7% | ? | 0.0366µM*
O=C(NN1C(=O)C2C3C=CC(C4CC34)C2C1=O)c1ccc(Br)cc1 (stereo unspecified) | 1.9% | -0.8% | 1.1% | ? | ? | nt | nt | nt
COC1C(O)C(C)OC(OC2CCC3(C)C(CCC4C3C(O)CC3(C)C(C5=CC(=O)OC5)CCC43O)C2)C1O (stereo unspecified) | -1.9% | ? | 0.6% | 0.146µM* | nt | 1.2% | ? | 0.116µM*
CC[C@@]1(O)C(=O)OCc2c1cc1n(c2=O)Cc2cc3c(N)cccc3nc2-1 | -2.8% | ? | 9.0% | 0.651µM* | ? | -9.2% | ? | 0.259µM*
Nc1c(C(=O)Nc2ccc(OC(F)(F)F)cc2)sc2nc3c(cc12)N1CCC3CC1 | 0.6% | -13.2% | 2.0% | 6.51µM* | nt | -1.9% | -15.2% | nt
Cc1ccc2c(C)c3ccc4ccccc4c3c[n+]2c1 | -1.7% | ? | 5.0% | 2.59µM* | nt | -0.8% | -28.7% | 5.8µM*
CCN1CC=C(c2c[nH]c3ccccc23)CC1 | 0.5% | ? | 10.3% | 1.3µM* | -9.2% | -28.5% | ? | 0.0326µM*
C[C@@H]1O[C@@H](O[C@H]2C[C@@H](O)[C@]3(CO)[C@@H]4C(CC[C@]3(O)C2)[C@@]2(O)CC[C@H](C3COC(=O)C3)[C@@]2(C)C[C@H]4O)[C@H](O)[C@H](O)[C@H]1O (stereo partly specified) | -2.0% | ? | 13.1% | 0.206µM* | 1.78µM* | 0.3% | ? | 1.16µM*
CCCCCn1c(=O)c(C(=O)Nc2cnccn2)c(O)c2ccccc21 | 3.4% | ? | -3.7% | 4.61µM* | ? | 1.1% | ? | 5.8µM*
CCOc1ccc(Nc2c(S(=O)(=O)c3ccc(C)cc3)cnc3ccc(F)cc23)cc1 | 2.2% | -11.1% | 5.9% | ? | nt | nt | nt | nt
S=c1[nH]nc(-c2ccn[nH]2)n1-c1ccccc1Cl | 2.3% | 12.1% | -0.5% | ? | ? | nt | nt | nt
CC1Oc2cc3c(-c4c(O)cc(O)c5c(O)c6c(cc45)OC(C)C(C)C6=O)c(O)cc(O)c3c(O)c2C(=O)C1C (stereo unspecified) | 0.1% | ? | -19.7% | 4.61µM* | 6.51µM* | 0.6% | -17.5% | 9.2µM*
CCC(=O)N1N=C(c2c(O)n(C)c(=O)n(C)c2=O)CC1c1ccccc1 (stereo unspecified) | 0.0% | -11.2% | -7.9% | ? | ? | nt | nt | nt
CCCCCCn1c(=O)c(C(=O)Nc2ncccc2C)c(O)c2ccccc21 | 2.9% | -22.6% | 4.3% | 8.2µM* | 0.2% | -0.1% | -13.7% | ?
CC(C)c1cccc(C(C)C)c1OC(=O)NC(=O)c1c(F)cccc1F | -0.7% | ? | 9.3% | -3.8% | 7.4% | nt | nt | nt
Nc1ccc2c3c(cccc13)-c1ccccc1-2 | 11.4% | ? | 16.3% | 23.1% | nt | nt | nt | nt
Cc1ccc(-c2nc(CN3C(=O)CN=C(c4ccccc4Cl)c4cc(Cl)ccc43)c(C)o2)cc1 | 0.3% | -7.2% | -7.7% | ? | nt | nt | nt | nt
Cc1cc(S(=O)(=O)NC(C)C)ccc1OCC(=O)N1CCN(Cc2ccc3c(c2)OCO3)CC1 | 3.3% | -28.6% | 1.7% | 9.2µM* | -25.9% | -1.9% | -3.4% | -23.6%
CNCCc1ccccc1 | nt | nt | nt | nt | 2.1% | nt | nt | nt
O=C(Cn1c(=O)oc2cc(S(=O)(=O)N3CCCC3)ccc21)Nc1cccc(C(F)(F)F)c1 | 4.4% | -9.6% | -1.1% | ? | 27.3% | nt | nt | nt
COc1cc([C@@H]2c3cc4c(cc3C[C@H]3COC(=O)[C@@H]32)OCO4)cc(OC)c1O | nt | -5.4% | nt | ? | nt | nt | nt | nt
CC(C)(C)c1ccc(/C=C2\Oc3cc(OC(=O)N4CCOCC4)ccc3C2=O)cc1 | 5.8% | ? | 0.9% | ? | 0.0% | nt | nt | nt

Assay outcomes (PubChem BioAssay)
